Reference: PubChem BioAssay
Activity calls are given as the source filed them.

Key:
[1] = system: Plasmodium falciparum Sir2 (PF13_0152, Sir2A); assay: pfSir2 binders on small-molecule microarrays, primary screen, biochemical, small-molecule microarray, 635 nm fluorescence (AID 1098); conditions: small-molecule microarray binding, fluorescence 635 nm; higher = more signal;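 note: score merges spot fluorescence intensity with its signal-to-noise ratio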
[2] = small-molecule microarray binders of probe aDKK1, primary screen, biochemical, biotinylated probe, 635/667 nm fluorescence (AID 1099); conditions: higher = more signal;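 note: score merges 667nm spot fluorescence with signal to noise across triplicate slides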
[3] = small-molecule microarray binders of probe aCHRDL2, primary screen, biochemical, biotinylated probe, 635/667 nm fluorescence (AID 1100); conditions: higher = more signal
[4] = splicing luciferase reporter signal modulators, primary screen, spliceosome inhibition project, cell-based, HEK293, splice +/- reporter (AID 1101); conditions: luminescence, 24 h, higher = more signal, called active from +8 up or from −8 down;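 note: HEK293 cells carrying a splicing-competent luciferase reporter gene; test concentration not given here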
[5] = molecular target: Fibroblast growth factor 10 (Homo sapiens) (UniProt O15520); assay: FGF10 binders on small-molecule microarrays, primary screen, biochemical, small-molecule microarray, 635 nm fluorescence (AID 1102); conditions: FGF10 binding, fluorescence 635 nm, higher = more signal
Chain of Fibroblast growth factor 10 (Homo sapiens) (O15520 whole entry, looked up): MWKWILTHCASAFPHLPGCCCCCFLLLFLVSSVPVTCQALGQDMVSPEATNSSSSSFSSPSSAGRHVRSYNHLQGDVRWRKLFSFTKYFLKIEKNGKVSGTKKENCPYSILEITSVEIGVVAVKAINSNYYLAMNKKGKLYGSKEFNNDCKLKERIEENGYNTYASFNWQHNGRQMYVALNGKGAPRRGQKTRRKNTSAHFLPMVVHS

[6] = system: glycogen synthase kinase-3 (GSK3A per assay name; protocol says GSK3B); assay: GSK3 binders on small-molecule microarrays, primary screen, biochemical, small-molecule microarray, 635 nm fluorescence, GSK3A (AID 1103); conditions: small-molecule microarray binding, fluorescence 635 nm; higher = more signal; note: the record names both GSK3A and GSK3B
[7] = molecular target: Epidermal growth factor receptor (Homo sapiens) (UniProt P00533); assay: EGFR binders on small-molecule microarrays, primary screen, biochemical, small-molecule microarray, 635 nm fluorescence (AID 1104); conditions: EGFR binding, higher = more signal;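 note: score merges 667 nm emission intensity with spot signal to noise over triplicate slides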
Chain of Epidermal growth factor receptor (Homo sapiens) (P00533 whole entry, looked up): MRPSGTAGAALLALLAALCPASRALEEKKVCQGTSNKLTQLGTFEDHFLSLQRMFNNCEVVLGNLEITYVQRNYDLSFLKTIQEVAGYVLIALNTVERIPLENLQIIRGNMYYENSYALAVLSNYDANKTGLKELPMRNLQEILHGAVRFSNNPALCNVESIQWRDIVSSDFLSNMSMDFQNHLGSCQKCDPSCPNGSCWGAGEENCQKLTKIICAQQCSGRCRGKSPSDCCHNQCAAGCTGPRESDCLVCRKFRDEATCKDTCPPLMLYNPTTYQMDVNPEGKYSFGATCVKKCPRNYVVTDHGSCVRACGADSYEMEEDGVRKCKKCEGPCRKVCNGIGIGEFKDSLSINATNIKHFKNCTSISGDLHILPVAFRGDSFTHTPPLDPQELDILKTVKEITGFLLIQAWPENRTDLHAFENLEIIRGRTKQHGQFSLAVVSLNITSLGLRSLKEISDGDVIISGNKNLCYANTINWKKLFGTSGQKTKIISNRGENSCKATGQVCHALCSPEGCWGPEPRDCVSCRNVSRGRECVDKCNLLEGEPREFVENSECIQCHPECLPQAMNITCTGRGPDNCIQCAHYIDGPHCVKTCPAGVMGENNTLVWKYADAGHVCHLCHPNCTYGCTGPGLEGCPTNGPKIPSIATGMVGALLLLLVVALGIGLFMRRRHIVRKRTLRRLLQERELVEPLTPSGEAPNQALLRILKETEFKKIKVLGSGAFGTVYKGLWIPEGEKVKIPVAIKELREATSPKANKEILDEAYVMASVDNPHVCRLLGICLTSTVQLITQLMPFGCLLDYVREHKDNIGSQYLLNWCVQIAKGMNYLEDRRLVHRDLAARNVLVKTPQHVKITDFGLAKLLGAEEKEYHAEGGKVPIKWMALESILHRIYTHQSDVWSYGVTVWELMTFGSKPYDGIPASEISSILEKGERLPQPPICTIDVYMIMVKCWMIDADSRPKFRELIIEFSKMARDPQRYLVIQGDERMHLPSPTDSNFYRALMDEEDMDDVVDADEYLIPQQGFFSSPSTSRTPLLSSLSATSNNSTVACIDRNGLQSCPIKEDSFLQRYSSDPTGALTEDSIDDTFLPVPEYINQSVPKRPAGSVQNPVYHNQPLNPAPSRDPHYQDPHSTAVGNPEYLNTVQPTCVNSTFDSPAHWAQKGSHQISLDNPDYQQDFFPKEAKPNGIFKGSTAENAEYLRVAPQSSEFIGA

[8] = molecular target: Follistatin-related protein 3 (Homo sapiens) (UniProt O95633); assay: FSTL3 binders on small-molecule microarrays, primary screen, biochemical, small-molecule microarray, 635 nm fluorescence (AID 1105); conditions: FSTL3 binding, higher = more signal;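 note: score merges emission near 667 nm and signal to noise per printed spot across three slides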
Chain of Follistatin-related protein 3 (Homo sapiens) (O95633 whole entry, looked up): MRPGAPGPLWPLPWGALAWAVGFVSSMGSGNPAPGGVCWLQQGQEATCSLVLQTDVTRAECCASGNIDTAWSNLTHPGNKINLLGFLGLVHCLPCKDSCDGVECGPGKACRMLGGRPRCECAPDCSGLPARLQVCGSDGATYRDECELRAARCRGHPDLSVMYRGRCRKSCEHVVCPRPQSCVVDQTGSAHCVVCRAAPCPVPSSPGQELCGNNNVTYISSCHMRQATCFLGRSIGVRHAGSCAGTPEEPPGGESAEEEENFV

[9] = molecular target: Dickkopf-related protein 1 (Homo sapiens) (UniProt O94907); assay: DKK1 binders on small-molecule microarrays, primary screen, biochemical, small-molecule microarray, 635 nm fluorescence scan (AID 1106); conditions: DKK1 binding, higher = more signal;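 note: score merges emission near 667 nm with signal to noise over three replicate slides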
Chain of Dickkopf-related protein 1 (Homo sapiens) (O94907 whole entry, looked up): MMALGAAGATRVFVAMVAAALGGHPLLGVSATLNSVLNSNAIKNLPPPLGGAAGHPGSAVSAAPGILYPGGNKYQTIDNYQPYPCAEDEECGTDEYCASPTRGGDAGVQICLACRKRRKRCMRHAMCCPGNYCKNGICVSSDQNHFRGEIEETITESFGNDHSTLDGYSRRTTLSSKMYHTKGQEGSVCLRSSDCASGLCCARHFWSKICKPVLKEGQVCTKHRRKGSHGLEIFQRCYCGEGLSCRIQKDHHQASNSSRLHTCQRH

[10] = system: Inhibin beta A chain (activin A); assay: INHBA (activin A) binders on microarrays, primary screen, biochemical, small-molecule microarray, 635 nm fluorescence scan (AID 1107); conditions: small-molecule microarray binding, higher = more signal;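 note: mouse activin A protein probed at 4.33 µg/mL on printed slides; score merges bound-protein fluorescence near 667 nm with spot signal-to-noise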
[11] = system: Human papillomavirus type 1a protein E7 (residues 44-93); assay: HPV1a E7 fragment binders on microarrays, primary screen, biochemical, small-molecule microarray, residues 44-93, 635 nm fluorescence (AID 1108); conditions: small-molecule microarray binding, fluorescence 635 nm; higher = more signal;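 note: E7 fragment applied at 1 µg/mL in TBST for 1 h at 4 C; score combines spot fluorescence with its signal to noise ratio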
[12] = modulators of HCV replicon luciferase signal, primary screen, HCV replication inhibitor project, Huh7 cells, luciferase reporter (AID 1109); conditions: 48 h, higher = more signal;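 note: huh7 hepatoma cells harbouring a luciferase neomycin HCV replicon reporter; luciferase luminescence as measure of HCV replicon replication; test concentration not given here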
[13] = molecular target: Left-right determination factor 2 (Homo sapiens) (UniProt O00292); assay: LEFTY2 binders on small-molecule microarrays, primary screen, biochemical, small-molecule microarray, 635 nm fluorescence scan (AID 1110); conditions: LEFTY2 binding, higher = more signal
Chain of Left-right determination factor 2 (Homo sapiens) (O00292 whole entry, looked up): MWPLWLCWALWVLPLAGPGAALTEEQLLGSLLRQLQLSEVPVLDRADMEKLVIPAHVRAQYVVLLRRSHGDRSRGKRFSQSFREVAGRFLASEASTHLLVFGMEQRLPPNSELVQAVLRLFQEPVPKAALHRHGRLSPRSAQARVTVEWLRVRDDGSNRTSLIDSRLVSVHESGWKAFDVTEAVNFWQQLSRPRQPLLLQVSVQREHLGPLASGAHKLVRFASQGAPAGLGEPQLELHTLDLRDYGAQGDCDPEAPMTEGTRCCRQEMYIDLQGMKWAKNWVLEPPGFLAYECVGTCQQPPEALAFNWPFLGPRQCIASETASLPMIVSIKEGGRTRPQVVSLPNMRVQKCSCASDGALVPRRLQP

[14] = molecular target: Calmodulin-1 (Homo sapiens) (UniProt P0DP23); assay: CALM1 binders on microarrays, EGTA buffer, profiling panel, biochemical, small-molecule microarray, Cy5-labelled CALM1 (AID 1111); conditions: Cy5-CALM1 binding fluorescence, higher = more signal;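 note: labelled calmodulin applied in Tris saline Tween buffer holding calcium plus EGTA and DTT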
[15] = molecular target: Calmodulin-1 (Homo sapiens) (UniProt P0DP23); assay: calcium-bound CALM1 binders on microarrays, profiling panel, artefact control for SMM control-protein annotation, biochemical, small-molecule microarray, Cy5-labelled CALM1, plus calcium (AID 1112); conditions: Cy5-CALM1 binding fluorescence, higher = more signal;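 note: score merges spot fluorescence with signal to noise from triplicate slides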
[16] = small-molecule microarray binders of probe aWnt5a, primary screen, biochemical, biotinylated probe, 635/667 nm fluorescence (AID 1113); conditions: higher = more signal;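 note: score merges 667 nm fluorescence intensity with signal-to-noise per printed feature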
[17] = small-molecule microarray binders of probe aShh, primary screen, biochemical, biotinylated probe, 635/667 nm fluorescence (AID 1114); conditions: higher = more signal;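 note: probe is biotin-labelled aShh protein from a stem cell growth factor screen; measures binding of labelled protein to compounds printed on the slide; score merges feature fluorescence at 667 nm with signal-to-noise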
[18] = small-molecule microarray binders of probe aNog, primary screen, biochemical, biotinylated probe, 635/667 nm fluorescence (AID 1115); conditions: higher = more signal;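 note: probe is biotinylated aNog protein used at 0.15 µg/mL for 1 h at 4 C; z-score combines 667 nm fluorescence of each spot with its signal to noise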
[19] = molecular target: Torsin-1A-interacting protein 1 (Homo sapiens) (UniProt Q5JTV8); assay: LAP1 binders from COS7 cell lysate, primary screen, small-molecule microarray, 635/667 nm fluorescence (AID 1116); conditions: COS7-hLAP1 lysate binding, 635 nm fluorescence, higher = more signal
Chain of Torsin-1A-interacting protein 1 (Homo sapiens) (Q5JTV8 whole entry, looked up): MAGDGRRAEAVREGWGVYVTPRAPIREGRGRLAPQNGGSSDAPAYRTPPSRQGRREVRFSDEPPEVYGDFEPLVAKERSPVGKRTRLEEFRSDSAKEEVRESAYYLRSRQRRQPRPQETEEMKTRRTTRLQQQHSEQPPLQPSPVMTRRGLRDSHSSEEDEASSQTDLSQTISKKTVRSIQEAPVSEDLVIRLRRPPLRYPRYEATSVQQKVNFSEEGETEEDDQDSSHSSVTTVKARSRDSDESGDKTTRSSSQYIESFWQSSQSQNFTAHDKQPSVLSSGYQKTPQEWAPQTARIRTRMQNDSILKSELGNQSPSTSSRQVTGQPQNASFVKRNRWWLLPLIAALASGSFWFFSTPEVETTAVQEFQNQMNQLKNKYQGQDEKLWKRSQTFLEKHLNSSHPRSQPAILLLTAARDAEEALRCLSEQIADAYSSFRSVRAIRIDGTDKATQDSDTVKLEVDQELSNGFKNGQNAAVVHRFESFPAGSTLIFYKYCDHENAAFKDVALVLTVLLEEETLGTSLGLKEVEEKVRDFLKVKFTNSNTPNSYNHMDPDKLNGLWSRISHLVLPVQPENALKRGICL

[20] = molecular target: Alpha-bungarotoxin (Bungarus multicinctus) (UniProt P60615); assay: alpha-bungarotoxin binders on microarray, profiling panel, artefact control for SMM control protein annotation, biochemical, small-molecule microarray, Alexa647 label, 635/667 nm fluorescence (AID 1117); conditions: alpha-BTX-A647 binding fluorescence, higher = more signal
Chain of Alpha-bungarotoxin (Bungarus multicinctus) (P60615 whole entry, looked up): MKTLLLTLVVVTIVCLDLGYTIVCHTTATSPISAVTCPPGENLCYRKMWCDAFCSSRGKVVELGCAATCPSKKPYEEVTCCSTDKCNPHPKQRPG

| Compound | composite z-score [1] | composite z-score [2] | composite z-score [3] | z-score [4] | composite z-score [5] | composite z-score [6] | composite z-score [7] | composite z-score [8] | composite z-score [9] | composite z-score [10] | composite z-score [11] | z-score [12] | composite z-score [13] | composite z-score [14] | composite z-score [15] | composite z-score [16] | composite z-score [17] | composite z-score [18] | composite z-score [19] | composite z-score [20] |
| --- | --- | --- | --- | --- | --- | --- | --- | --- | --- | --- | --- | --- | --- | --- | --- | --- | --- | --- | --- | --- |
| COC(=O)[C@@]1(Cc2ccc(F)cc2)[C@H]2c3cc(C(=O)N(C)C)n(Cc4ccc(S(C)(=O)=O)cc4)c3C[C@H]2CN1C(=O)c1ccccc1 | 0.46 | 0.883 | 0.899 | 0.895 (inactive) | 1.35 | 0.0364 | 0.603 | 0.0567 | -0.0071 | 0.95 | -0.164 | -0.328 | 0.213 | 2.54 | 0.497 | -0.0125 | 0.123 | 1.84 | 2.08 | 0.15 |
| COC(=O)[C@@]1(Cc2ccc(OC)cc2)[C@H]2c3cc(C(=O)N(C)C)n(Cc4cccc5ccccc45)c3C[C@H]2CN1C(=O)c1ccccc1 | 0.971 | 1.8 | 0.771 | -3.61 (inactive) | 1.04 | 0.329 | 0.671 | 0.553 | 0.208 | 0.537 | 1.48 | -2.35 | 0.243 | 1.48 | 0.94 | 0.346 | 1.33 | 2.12 | 1.41 | 0.563 |
| COC(=O)[C@@]1(Cc2ccccc2)[C@H]2c3cc(C(=O)N4CCCC4)n(CC4CC4)c3C[C@H]2CN1C(=O)c1ccccc1 | 1.23 | 1.48 | 1.16 | -2.08 (inactive) | 0.596 | 1.29 | 0.436 | 1.17 | -0.23 | 1.16 | 1.39 | -2.17 | 0.192 | 1.13 | 0.697 | 0.647 | 0.834 | 2.57 | 0.079 | 0.615 |
| C=CCC(OC(C)=O)[C@@H]1[C@@H](N(Cc2ccc(-c3ccccc3)cc2)C(=O)Cc2ccc(F)cc2)c2cc(OCCCO)ccc2N1C(=O)c1ccc(-c2ccccc2)cc1 (stereo not given in full) | 0.152 | -0.0501 | 0.216 | -2.23 (inactive) | 0.152 | -1.02 | -0.376 | 0.268 | -0.282 | 0.778 | -0.866 | -1.23 | -0.177 | -0.454 | 0.266 | -0.1 | 0.0048 | -0.143 | 0.205 | -0.257 |
| COc1ccc([Si](C)(C)[C@@H]2[C@@H](CC(=O)N3Cc4ccccc4C[C@H]3CO)O[C@]3(C(=O)N(C)c4c(Br)cc(C)cc43)[C@H]2C)cc1 | 0.859 | -0.0347 | -0.311 | -2.12 (inactive) | 1.33 | 0.954 | 0.968 | 1.08 | 0.685 | 1.13 | 1.37 | -4.43 | 0.637 | 0.0208 | 0.235 | 0.0078 | -0.0793 | -0.454 | 0.418 | 1.01 |
| COc1ccc(C(=O)O[C@H]2CC[C@]3(C)C4=C(CCC3C2(C)C)[C@]2(C)CC[C@H]([C@H](C)CCCC(C)C)[C@@]2(C)CC4)cc1 (stereo not given in full) | 0.0931 | -0.287 | -0.384 | -0.968 (inactive) | 0.205 | 0.751 | 0.302 | 0.561 | 0.458 | 0.225 | -0.0389 | 0.606 | 0.567 | -0.459 | -0.83 | -0.0792 | -0.0553 | -0.0242 | 0.0921 | -0.086 |
| Cc1ccc(C(C)CC(O)C2C=CC3C(=O)N(c4ccccc4)C(=O)C3N2Nc2ccc([N+](=O)[O-])cc2)o1 (stereo not given) | 0.883 | -0.199 | 0.904 | 0.907 (inactive) | 0.938 | 1.27 | 0.152 | 0.904 | 0.0201 | 0.77 | 1.41 | -0.212 | 0.135 | 1.17 | -0.284 | -0.0792 | -0.229 | 0.437 | 0.866 | 1.3 |
| O=C1OCCC/C=C\[C@H]2OC34C=CCN(Cc5ccccc5)C(=O)[C@H]3N(CCCCCCO)C(=O)[C@@H]4C12 (stereo not given in full) | -0.0862 | 0.227 | 0.932 | -0.286 (inactive) | -0.942 | -0.457 | -1.69 | -1.27 | -1.69 | -0.546 | 0.103 | -1.3 | -1.74 | -0.046 | 0.572 | -0.206 | -0.0337 | -0.355 | -1.03 | -0.313 |
| COc1ccc([Si](C)(C)[C@H]2[C@H](CCO)O[C@@]3(C(=O)N(Cc4ccc(N5C(=O)COc6ccccc65)cc4)c4ccccc43)[C@@H]2C)cc1 | 0.0297 | -0.0813 | 0.812 | -1.15 (inactive) | -0.712 | -1.01 | -0.95 | -0.534 | -0.297 | -0.515 | 0.49 | -4.92 | -1.45 | 0.471 | 0.601 | -0.147 | -0.153 | 0.201 | -0.373 | 0.11 |
| COCCOC(=O)N1C(=O)[C@@]2(c3cc(C#CC4=CCCCC4)ccc31)[C@H](C(=O)Nc1nc3ccccc3s1)[C@H]1C(=O)O[C@H](c3ccccc3)[C@H](c3ccccc3)N1[C@@H]2c1ccc(OCCO)cc1 | 0.687 | -0.0057 | 0.235 | 0.000305 (inactive) | 0.945 | 1.21 | 0.36 | 0.908 | 0.495 | 0.91 | 1.05 | -1.09 | 0.269 | 0.792 | -0.171 | -0.0685 | -0.196 | -0.337 | 0.47 | 0.387 |
